Measured values published in PubChem BioAssay AID587 (National Center for Advancing Translational Sciences (NCATS), 2007).
Hit rate of the full screen: of about 59,000 compounds, about 35 (0.06%) were called active. About 19% were inconclusive and are not listed. Cut-off read from the data, not from the text of the source: active = max dye-equivalent concentration above about 10 nM; inconclusive = between about 1.1 nM and that limit; inactive = weaker than that. The list comes from a sample in which actives are over-represented; it also holds similar structures and randomly drawn compounds.

assay: qHTS Assay for Spectroscopic Profiling in Texas Red Spectral Region; conditions: Compound fluorescence, Texas Red channel, 547/618 nm
Source text: NIH Molecular Libraries Screening Centers Network [MLSCN] NIH Chemical Genomics Center [NCGC] […] Occasionally, the artifactual effect may originate from the compound#s own spectral or other biophysical properties which generally tend to track its assay concentration. Pre-screening/profiling the library with respect to the compounds# spectral properties should help one exclude false positives early on. While the most informative fluorescent profiling data set is obtained by performing a full excitation and emission scan of each well by using a monochromator-based plate reader, such an approach is practical only on a very limited scale as scanning each well requires long time. An alternative approach, applied here, is to perform plate reader scans using selected excitation and emission wavelength pairs to generate a multidimensional relational database that correlates compound concentration and the respective relative fluorescence intensity at a given wavelength set. A standard curve of Texas Red (TR) present on each plate as six-point concentration series, was used to compute a normalized fluorescence response, termed dye-equivalent concentration, for each compound at each concentration.
NCGC Assay Protocol Summary: Buffer: 100 mM Tris buffer, pH 8.0 Dye standard plate: The wells in columns 1 through 4 of a Kalypsys polypropylene 1536-well compound plate were filled with standard solutions of fluorophore corresponding to the spectral region of interest. Solutions of TR were placed in the following wells: U1, V1: 3 mM, U2, V2: 300 uM, U3, V3: 30 uM, U4, V4: zero (DMSO), W1, X1: 3 uM, W2, X2: 900 nM, W3, X3: 300 nM, W4, X4: zero (DMSO). Assay Steps: Six uL of buffer were dispensed to 1536-well Greiner black plates. Compounds and dye standards (23 nL) were transferred via Kalypsys PinTool. The plates were incubated for 15 min at room temperature, and then read on ViewLux (Perkin-Elmer) High-throughput CCD imager using 547 nm and 618 nm excitation and emission filter set. Keywords: NIH Roadmap, MLSCN, MLI, MLSMR, qHTS, NCGC, Texas Red, Fluorescent Profiling.

Max dye-equivalent concentration, inactive:
O=c1c(-c2ccc(F)c(F)c2)nc2cncnc2n1-c1ccccc1, COC(=O)CNC(=O)c1ccc2c(c1)S(=O)(=O)c1ccccc1C2=O, Cc1nc(NCCN)c(C#N)c2c1COC(C)(C)C2, COCCNC(=O)C(c1ccc(C)o1)N(Cc1cccs1)C(=O)c1snc(C(N)=O)c1N (stereo unspecified), CC(C(=O)N1CCOCC1)N1c2cccc3cccc(c23)S1(=O)=O (stereo unspecified), CCOc1ccc(CCNC(=O)C2CCN(c3ccc(N4CCOCC4)nn3)CC2)cc1OCC, Cc1c(S(=O)(=O)O)ccc(N=Nc2c(O)c(C(=O)O)cc3ccccc23)c1Cl, COCCn1c(=O)c(C)nc2cnc(N(C)C)nc21, CC[C@]1(C)CC(=O)NC1=O, CCOC(=O)N1CCC(Nc2c(NCCCN3CCN(c4ccc(OC)cc4)CC3)c(=O)c2=O)CC1, CCOC(=O)CSc1nc2sc3c(c2c(=O)[nH]1)CC(C)(C)OC3, CC(C)(C)c1ccc(C(=O)NCCC(=O)NCc2ccco2)cc1, COc1ccc(OCc2cccc(C(=O)N3CCCC3)c2)cc1, Oc1ccc2ccccc2c1C=NCc1c(O)ccc2ccccc12, COc1ccc2nc(NC3=NCN(CC4CCCO4)CN3)nc(C)c2c1 (stereo unspecified), CCCOC(=O)C1=C(C)NC2=C(C(=O)C(C(=O)OC)C(C)C2)C1c1ccc(N(C)C)cc1 (stereo unspecified), Cc1ccc(F)cc1NC(=O)c1ccc2c(c1)OCO2, Cc1cc(N2CCCCC2)nc2ccc(Cc3ccc4nc(N5CCCCC5)cc(C)c4c3)cc12, CC(=O)O[C@]1(C(C)=O)CC[C@@H]2[C@@H]3C=C(C)C4=CC(=O)CC[C@@]4(C)[C@H]3CC[C@]21C, CC(C)C(=O)Nc1cccc(C(=O)Nc2ccc3c(c2)OCO3)c1, COc1ccc(-n2ncc3c(N4CCc5ccccc54)ncnc32)cc1, CS(=O)(=O)Nc1cccc(-c2cncnc2Nc2ccccc2)c1, Cn1c(-c2ccc(C(=O)c3ccccc3)s2)nc2ccccc21, Cc1cnc(CNc2cc(-c3c(C)noc3C)ncn2)cn1, CN(C)c1ccc(-c2nc(NCCN3CCOCC3)c3ccccc3n2)cc1, CCCCCNC(=O)Cc1ccc(OC)cc1, CC(C)[C@H](NC(=O)Nc1ccc(S(N)(=O)=O)cc1)C(=O)O, CC(C)(C)c1csc(NC2=NS(=O)(=O)c3ccccc32)n1, CCc1ccc2oc(=O)cc(CN3CCCCC3C)c2c1 (stereo unspecified), Fc1cnc(N2CCOCC2)nc1NCc1ccccc1, c1cncc(CNc2ccnc(-c3ccc4c(c3)OCO4)n2)c1, CS(=O)(=O)N(CC(=O)NCc1ccco1)c1ccc2c(c1)OCO2, CC1(C)S[C@@H]2[C@@H](NC(=O)[C@@H](N)c3ccccc3)C(=O)N2[C@H]1C(=O)O, CC[C@H](c1ccccc1)c1cc(C(C)(C)C)cc(C(C)(C)C)c1O, CC(C)C(NC(=O)c1cccc(S(=O)(=O)N2CCOCC2)c1)C(=O)NCCc1ccccn1 (stereo unspecified), CCC(c1nnnn1C1CCCC1)N1CCN(C(=O)c2ccco2)CC1 (stereo unspecified), O=c1c(-c2cc(F)cc(F)c2)nc2cnc(Oc3ccccc3)nc2n1C[C@H]1CCCO1, Cc1ccc(C(=O)Nc2nnc(-c3cccs3)s2)cc1C, CCN(CC)C(=O)N1CCN(C(=O)c2ccc(C)cn2)CC1, CN1CCN(c2ncc3nc(-c4ccc(Cl)cc4)c(=O)n(-c4ccccc4)c3n2)CC1, Cc1nn2c3ccccc3nc2n(C)c1=O, COc1ccc(OC)c(CN2C(=O)CCC2(C)C(=O)NC2CCCCCC2)c1 (stereo unspecified), Cn1c(=O)c2c(n(Cc3ccccc3)c1=O)NC(=O)C2CC(=O)N1CCc2ccccc2C1 (stereo unspecified), Cc1nc(NCc2ccccc2)c(C(N)=O)c2c1COC(C)(C)C2, O=C(O)CCC(=O)N(Cc1ccco1)c1nc(-c2ccccc2)cs1, CCOC(=O)C1CCN(C(=O)Cn2cc(C#N)c3ccccc32)CC1, COc1ccc(C)cc1NC(=O)CSc1nc(SC)ns1, CCOc1ccc(-c2nnn(CC(=O)N3CCN(c4ccc(OC)cc4)CC3)n2)cc1OCC, Cc1c(C)c2c(c(C)c1O)CC[C@@](C)(CN1CCN(c3cc(N4CCCC4)nc(N4CCCC4)n3)CC1)O2, N#CCCn1c(=O)c(-c2cc(F)cc(F)c2)nc2cnc(Oc3ccccc3)nc21, Cc1cc(C(F)(F)F)n2ncc(-c3ccccc3)c2n1, COc1ccc(C(=O)N(CCN2CCOCC2)CC(=O)NC2CCCC2)cc1OC, CN(Cc1ccco1)c1ncncc1-c1ccoc1, CCNc1ncc2ncc(=O)n(Cc3cccc(OC)c3)c2n1, COc1ccc(OC)c(C(=O)CSc2nnc(-c3cccs3)o2)c1, COCCn1c(=O)c(CCc2ccccc2)nc2cncnc21, COc1ccc2oc(=O)c(C(=O)N3CCN(c4ccccc4F)CC3)cc2c1, Cc1nn(-c2ccccc2)c(CC(C)(C)C(=O)O)c1C(=O)O, CCNc1ncc2nc(CCc3ccccc3)c(=O)n(-c3ccc(OC)cc3)c2n1, O=C(CN1CCN(c2ccccn2)CC1)NCc1cccs1, C[N+]1(CCNC(=O)/C=N/O)CCCCC1, COc1ccc(Cl)cc1NC(=O)c1oc(C)nc1C, N#Cc1ccccc1-c1ccc2ncnc(NCc3cccnc3)c2c1, CSc1ncccc1C(=O)OCC(=O)N1CCOCC1, CC(NCCO)C(=O)C12CC3CC(CC(C3)C1)C2 (stereo unspecified), COc1ccc2nccc(C(=O)O)c2c1, COc1ccc(-c2c3c(=O)n(C)c(=O)n(C)c3cn2NC(C)=O)cc1, CCCS(=O)(=O)C(=C1Nc2ccccc2N1)S(=O)(=O)CCC, CN(C)c1ncc2nc(-c3ccc(F)cc3)c(=O)n(Cc3ccc(F)cc3)c2n1, O=c1c(-c2ccc(F)cc2)nc2cnc(N3CCOCC3)nc2n1-c1ccccc1, COc1cccc(Cn2c(=O)c(CCc3ccccc3)nc3cnc(N(C)C)nc32)c1, O=C(Nc1ccccc1F)c1cc(S(=O)(=O)N2CCCCC2)cs1, CN(C)CCNC(=O)C(C(=O)c1ccccc1)n1ccccc1=O (stereo unspecified), O=C1CC2(CCCCC2)Oc2ccc(OCC(=O)N3CCOCC3)cc21, CCOc1ccc(C2C(C(=O)O)c3ccccc3C(=O)N2CCN2CCOCC2)cc1 (stereo unspecified), COCCn1c(=O)c(-c2ccc(OC)cc2)nc2cnc(Oc3cccc(Cl)c3)nc21, O=C(O)[C@@H](S)[C@H](S)C(=O)O, COc1ccc2[nH]c(=O)c(CN(CC3CCCO3)C(=O)Nc3ccccc3)cc2c1 (stereo unspecified), COC(=O)[C@@H]1[C@H]2C[C@H]3c4[nH]c5cc(OC)ccc5c4CCN3C[C@@H]2C[C@@H](OC(=O)c2cc(OC)c(OC)c(OC)c2)[C@@H]1OC, Cc1oc(-c2cccc(Cl)c2)[n+]([O-])c1C, COCCNc1cc(-c2c(C)noc2C)ncn1, O=C(Nc1ccc2c(c1)OCCO2)C1CCCN(c2ncccn2)C1 (stereo unspecified), COc1ccccc1NC(=O)CSc1nc2sc(C)c(C)c2c(=O)n1Cc1ccco1, CC(C)c1ccc(NC(=O)NC2CCCCC2)cc1, CCCCn1c(SCC(=O)N2CCC(C(=O)OCC)CC2)nc2cc(S(N)(=O)=O)ccc21, COc1ccc(C(C(O)C(=O)c2c[nH]c3ccccc23)N2CCN(c3ccccc3)CC2)cc1 (stereo unspecified), COCCn1c(=O)c(-c2cccs2)nc2cncnc21, CC(C)NC(=O)N1CC[C@@]2(CCCN(C(=O)c3ccco3)C2)C1, COc1ccc(-n2c(=O)c(C)nc3cnc(N4CCOCC4)nc32)cc1, COc1ccc(-n2c(SCC(=O)NCc3cccs3)nnc2-c2ccoc2C)cc1, O=C1CSC(c2cccc(F)c2)N1c1ccccc1F (stereo unspecified), COc1ccc(C(=O)n2nc(-c3ccc(C)cc3)nc2N)cc1OC, O=C(NCCCCO)C(F)(F)C(F)(F)C(F)(F)C(=O)NCCCCO, Cc1ccc2nc(-c3ccc(SCC(=O)Nc4cc(C)on4)nc3)[nH]c2c1, O=C(Cn1nnc(-c2ccccc2)n1)NCc1ccccc1, COCCn1c(=O)c(-c2cccs2)nc2cnc(N3CCN(C)CC3)nc21, COc1ccc(-c2nc3cnc(OC)nc3n(Cc3ccc(F)cc3)c2=O)cc1, CCNc1nc(NCC)nc(N(C)n2cnnc2)n1, Cc1cc(N2C(=O)C(=O)/C(=C(/O)c3ccc(Cl)cc3)C2c2cccc(Br)c2)no1 (stereo unspecified), CCC(C)(C(=O)NC1CCCC1)N(C(=O)CNC(C)=O)c1ccc(C)cc1 (stereo unspecified), Cn1cccc1C(=O)NC(=O)COC(=O)Cc1coc2ccc3ccccc3c12, Cc1c(C(=O)CN2CCOCC2)[nH]c2ccccc12, O=C(COc1ccc2c3c(c(=O)oc2c1)CCC3)NC1CCCCC1, O=C(NCc1ccccn1)c1cc2ccccc2oc1=O, COCCn1c(=O)c(-c2cc(F)cc(F)c2)nc2cncnc21, CC(C)OC(=O)C(C#N)c1nc2ccccc2nc1N1CCN(Cc2ccc3c(c2)OCO3)CC1 (stereo unspecified)
